# This is part of a sample that, as a whole, favours compounds with a hit. Of some 83,000 tested, about 20% had one in any assay.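 For each line, cells grew in 96-well plates with the test compound present at a single concentration for 48 hours.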 Values without a mark were called inactive. Calls of active or inactive are those of the source. How the source made its calls: active means growth percent below 10; inactive means the rest.
# System: A498 renal
# Experiment: NCI-60 one-dose screen, 48 h (100 = growth as untreated, 0 = no growth, -100 = all killed)
# Conditions: 10 µM unless noted
row,SMILES,growth
1,C=C(C)[C@@H]1CC[C@]2(C(=O)N3CCCNCC3)CC[C@]3(C)[C@H](CC[C@@H]4[C@@]5(C)CCC(=O)C(C)(C)[C@@H]5CC[C@]43C)[C@@H]12,89.5%
2,CCCCC[C@H]1CC=C2C(=O)C(Cl)=C[C@@H]2CC=CCCCC(=O)O[C@@H](CCCCC)CC=C2C(=O)C(Cl)=C[C@@H]2CC=CCCCC(=O)O[C@@H](CCCCC)CC=C2C(=O)C(Cl)=C[C@@H]2CC=CCCCC(=O)O1,106% [8 µM]
3,Cn1c(=O)c2c(ncn2CCC(=O)Nc2ccc(F)cc2)n(C)c1=O,103%
4,COc1ccc(-c2cc(-c3c(C)oc4cc5occc5c(OC)c4c3=O)nc(N)c2C#N)cc1OC,23.7%
5,COc1cc(NC(C)CN(CC(C)C)C(C)C)c2ncccc2c1 (configuration not stated),97.6%
6,COc1ccc(/C=C/C(=O)NCC(C)O)cc1 (configuration not stated),92.7%
7,Cc1cc(N(CCCNc2ccnc3cc(Cl)ccc23)Cc2ccco2)nc(Cl)n1,46.1%
8,CN(C)c1ccc(N=C2C=CC(=O)C=C2)cc1,93.1%
9,Fc1ccc(NCc2nnc(-c3ccc(Cl)cc3)o2)cc1,77.2%
10,COc1ccc(OCC(CO)N2CCN(c3ccccc3)CC2)cc1 (configuration not stated),108%
11,CCCCC(=O)OC1CCCCC1C (configuration not stated),93.2%
12,COc1ccc2c(c1)c(-c1nc(-c3cn(C)c4ncccc34)cs1)cn2CCN,97.4%
13,COc1ccc(CCN2C(=O)C(C)(C)SC2=S)cc1OC,99.3%
14,Cc1nnc2nc(N)[nH]n2c1=O,118%
15,COc1cccc(-c2nn(-c3ccccc3)cc2-c2ccnc(NCCNS(=O)(=O)c3cccc(F)c3)c2)c1,47.7%
16,Cc1cc(Cl)c2c(N(C)C)cccc2n1,92.1%
17,COc1ccccc1-n1cnc(N)c1C(=O)c1cc(OC)c(OC)c(OC)c1,26.6%
18,Cc1cc(N2CCCCC2)nc(N(CCNc2ccnc3cc(Cl)ccc23)Cc2ccco2)n1,61.3%

row,SMILES,growth
1,N#CC1=C(N)Oc2c(c(N)nn2-c2ccccc2)C1c1ccc(Cl)cc1Cl (configuration not stated),90.7%
2,COc1ccc(NC(=O)c2ccc3c(c2)nc(-c2cc4ccccc4[nH]c2=O)n3-c2cc(C(C)(C)C)[nH]n2)cc1,85.8%
3,Cc1ccc(Cc2cnc(NC(=O)/C=C/c3cccc(C)c3)s2)cc1,-5.43% (active)
4,Oc1cccc2oc(=S)[nH]c12,94.8%
5,COc1cc(/C=C/c2cc(/C=C/c3ccc(O)c(OC)c3)n(-c3ccccc3)c(=O)n2)ccc1O,108%
6,N#Cc1cnc2cc(OC[C@@H](O)CO)c(NC(=O)CC3CSSC3)cc2c1Nc1ccc(OCc2cccc(F)c2)c(Cl)c1,-62% (active)
7,CC(=O)OCCCCCCn1c2ccccc2c2c3c(c4c5ccccc5n(C)c4c21)C(=O)N(O)C3=O,52.9%
8,Cc1nn2c(-c3nc4cc(Cl)c(Cl)cc4[nH]3)c(-c3ccc(F)cc3)nc2s1,29.8%
9,COc1ccc(-n2c(/C=C/c3ccc(O)c(OC)c3)cc(/C=C/c3ccc(O)c(OC)c3)nc2=O)cc1,113%
10,Nc1c2c(nc3ccc(Cl)cc13)CC(c1ccc(O)cc1)CC2=O (configuration not stated),86.5%
11,O=C1c2ccccc2C(=Cc2ccccc2)c2ccccc21,-17.4% (active)
12,C/C(=N\NC(=O)C(C)SC(C)C(=O)N/N=C(\C)c1cccnc1)c1cccnc1 (configuration not stated),88.2%
13,O=C1CCC/C=C\C[C@H]2C=C(Cl)C(=O)/C2=C/C[C@H](CCCCC(F)(F)F)OC(=O)CCC/C=C\C[C@H]2C=C(Cl)C(=O)/C2=C/C[C@H](CCCCC(F)(F)F)O1,-49.5% [7.5 µM] (active)
14,O=C1/C(=C\c2ccco2)SC(=S)N1CCc1ccc(O)cc1,97.1%
15,O=C(O)/C(=C/c1ccc(O)cc1)c1ccccc1,93.2%
16,CCCCC/C(=C\c1ccccc1)C1OC(C)C(C)O1 (configuration not stated),105%
17,Cc1cc(C=O)c(C)c2c1[nH]c1ccccc12,-84.1% (active)

# System: CCRF-CEM leukemia
# Experiment: as above
# Conditions: 10 µM unless noted
row,SMILES,growth
1,C=C(C)[C@@H]1CC[C@]2(C(=O)N3CCCNCC3)CC[C@]3(C)[C@H](CC[C@@H]4[C@@]5(C)CCC(=O)C(C)(C)[C@@H]5CC[C@]43C)[C@@H]12,84.2%
2,CCCCC[C@H]1CC=C2C(=O)C(Cl)=C[C@@H]2CC=CCCCC(=O)O[C@@H](CCCCC)CC=C2C(=O)C(Cl)=C[C@@H]2CC=CCCCC(=O)O[C@@H](CCCCC)CC=C2C(=O)C(Cl)=C[C@@H]2CC=CCCCC(=O)O1,7.3% [8 µM] (active)
3,Cn1c(=O)c2c(ncn2CCC(=O)Nc2ccc(F)cc2)n(C)c1=O,97.5%
4,COc1ccc(-c2cc(-c3c(C)oc4cc5occc5c(OC)c4c3=O)nc(N)c2C#N)cc1OC,43.8%
5,COc1cc(NC(C)CN(CC(C)C)C(C)C)c2ncccc2c1 (configuration not stated),114%
6,COc1ccc(/C=C/C(=O)NCC(C)O)cc1 (configuration not stated),106%
7,Cc1cc(N(CCCNc2ccnc3cc(Cl)ccc23)Cc2ccco2)nc(Cl)n1,67.3%
8,Cc1c(C)c2c(c(C)c1NC(=O)CCCCCCC(=O)O)CCC(C)(CCCC(C)CCCC(C)CCCC(C)C)O2 (configuration not stated),71.3%
9,CN(C)c1ccc(N=C2C=CC(=O)C=C2)cc1,75.5%
10,Fc1ccc(NCc2nnc(-c3ccc(Cl)cc3)o2)cc1,74.6%
11,COc1ccc(OCC(CO)N2CCN(c3ccccc3)CC2)cc1 (configuration not stated),112%
12,CCCCC(=O)OC1CCCCC1C (configuration not stated),94.3%
13,COc1ccc2c(c1)c(-c1nc(-c3cn(C)c4ncccc34)cs1)cn2CCN,69%
14,COc1ccc(CCN2C(=O)C(C)(C)SC2=S)cc1OC,92.3%
15,Cc1nnc2nc(N)[nH]n2c1=O,109%
16,COc1cccc(-c2nn(-c3ccccc3)cc2-c2ccnc(NCCNS(=O)(=O)c3cccc(F)c3)c2)c1,12.3%
17,Cc1cc(Cl)c2c(N(C)C)cccc2n1,89.8%
18,COc1ccccc1-n1cnc(N)c1C(=O)c1cc(OC)c(OC)c(OC)c1,24.2%
19,Cc1cc(N2CCCCC2)nc(N(CCNc2ccnc3cc(Cl)ccc23)Cc2ccco2)n1,10.2%

row,SMILES,growth
1,N#CC1=C(N)Oc2c(c(N)nn2-c2ccccc2)C1c1ccc(Cl)cc1Cl (configuration not stated),95.6%
2,N#CC1=C(N)Oc2c(sc3c(F)cccc23)C1c1ccc(Cl)cc1 (configuration not stated),15.1%
3,Cc1ccc(Cc2cnc(NC(=O)/C=C/c3cccc(C)c3)s2)cc1,9.04% (active)
4,COc1cc(/C=C/c2cc(/C=C/c3ccc(O)c(OC)c3)n(-c3ccccc3)c(=O)n2)ccc1O,28.5%
5,NC(=O)NCC1CCCCC1,99.3%
6,N#Cc1cnc2cc(OC[C@@H](O)CO)c(NC(=O)CC3CSSC3)cc2c1Nc1ccc(OCc2cccc(F)c2)c(Cl)c1,-46.4% (active)
7,CC(=O)OCCCCCCn1c2ccccc2c2c3c(c4c5ccccc5n(C)c4c21)C(=O)N(O)C3=O,34.3%
8,Cc1nn2c(-c3nc4cc(Cl)c(Cl)cc4[nH]3)c(-c3ccc(F)cc3)nc2s1,66.5%
9,COc1ccc(-n2c(/C=C/c3ccc(O)c(OC)c3)cc(/C=C/c3ccc(O)c(OC)c3)nc2=O)cc1,15.2%
10,Cc1ccc2oc(=O)cc(-c3sc(N4CCCCC4)nc3-c3ccccc3)c2c1,104%
11,Nc1c2c(nc3ccc(Cl)cc13)CC(c1ccc(O)cc1)CC2=O (configuration not stated),43.4%
12,O=C1c2ccccc2C(=Cc2ccccc2)c2ccccc21,11.7%
13,C/C(=N\NC(=O)C(C)SC(C)C(=O)N/N=C(\C)c1cccnc1)c1cccnc1 (configuration not stated),99.4%
14,O=C1CCC/C=C\C[C@H]2C=C(Cl)C(=O)/C2=C/C[C@H](CCCCC(F)(F)F)OC(=O)CCC/C=C\C[C@H]2C=C(Cl)C(=O)/C2=C/C[C@H](CCCCC(F)(F)F)O1,3.14% [7.5 µM] (active)
15,O=C1/C(=C\c2ccco2)SC(=S)N1CCc1ccc(O)cc1,44.8%
16,O=C(O)/C(=C/c1ccc(O)cc1)c1ccccc1,94.5%
17,CCCCC/C(=C\c1ccccc1)C1OC(C)C(C)O1 (configuration not stated),97.2%
18,Cc1cc(C=O)c(C)c2c1[nH]c1ccccc12,83.5%

# Reference: PubChem BioAssay (NCI)
